Test results: PubChem BioAssay (NCI)
Compounds without any hit were thinned out: in the full panel of roughly 83,000, 20% have a hit.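 The test compound was applied at a single concentration to cells in 96-well plates for 48 hours, and percent growth was recorded.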 Unmarked numbers belong to inactive results. Calls of active or inactive are those of the source. The calls were made as follows: active = growth percent below 10; inactive = the rest.

What was measured:
Test in all cases: NCI-60 one-dose screen, 48 h (100 = growth as untreated, 0 = no growth, -100 = all killed)
Conditions in all cases: 10 µM
NCI-H23 lung = system: NCI-H23 lung
NCI-H226 lung = system: NCI-H226 lung
NCI-H322M lung = system: NCI-H322M lung
HOP-62 NSCLC = system: HOP-62 NSCLC
NCI-H460 lung = system: NCI-H460 lung
HOP-92 NSCLC = system: HOP-92 NSCLC
NCI-H522 lung = system: NCI-H522 lung
A549/ATCC NSCLC = system: A549/ATCC NSCLC
786-0 renal = system: 786-0 renal
COLO 205 colon = system: COLO 205 colon

Work on Fc1ccc(-c2cc(C(Cl)Cl)no2)cc1 yielded a growth (NCI-H23 lung) of 95.5%, a growth (NCI-H226 lung) of 87.2% and a growth (NCI-H322M lung) of 93.4%. The growth (HOP-62 NSCLC) was 98.2%, the growth (NCI-H460 lung) was 101% and the growth (HOP-92 NSCLC) was 99.4%. For the same compound, the growth (NCI-H522 lung) was 114%, the growth (A549/ATCC NSCLC) was 122% and the growth (786-0 renal) was 110%. It also gave a growth (COLO 205 colon) of 115%.

In the case of CC(=O)N(O)c1ccc(/C=C/c2ccccc2)cc1, the growth (NCI-H23 lung) is reported as 31%, the growth (NCI-H226 lung) is reported as -20.6% (active) and the growth (NCI-H322M lung) is reported as 29.4%. The growth (HOP-62 NSCLC) was 42.7%, the growth (HOP-92 NSCLC) was -5.13% (active) and the growth (NCI-H522 lung) was 68.3%. For the same compound, the growth (A549/ATCC NSCLC) was 25.6%, the growth (786-0 renal) was 19.9% and the growth (COLO 205 colon) was 46.5%.

CCN(CC)CCOC(=O)c1ccc(NC(=O)Nc2cccc(Cl)c2)cc1 was tested, and the growth (NCI-H23 lung) was 95.8%, the growth (NCI-H226 lung) was 99.6% and the growth (NCI-H322M lung) was 103%. The growth (HOP-62 NSCLC) was 93.4%, the growth (HOP-92 NSCLC) was 85.1% and the growth (NCI-H522 lung) was 86.7%. It also gave a growth (A549/ATCC NSCLC) of 91.4%, a growth (786-0 renal) of 95.5% and a growth (COLO 205 colon) of 105%.

COc1ccc(-c2cc(/C=C/C(=O)c3ccc(N)cc3)[nH]n2)cc1OC showed a growth (NCI-H23 lung) of 51.6%, a growth (NCI-H226 lung) of 82.3% and a growth (NCI-H322M lung) of 38.3%. For the same compound, the growth (HOP-62 NSCLC) was 55.4%, the growth (HOP-92 NSCLC) was 33.5% and the growth (NCI-H522 lung) was 24.7%. The growth (A549/ATCC NSCLC) was 32%, the growth (786-0 renal) was 42.6% and the growth (COLO 205 colon) was 27.1%.

Nc1c(C(=O)NC2CCCCC2)sc2nc3c(cc12)C(=O)CCC3 showed a growth (NCI-H23 lung) of 98.7%, a growth (NCI-H226 lung) of 95.4% and a growth (NCI-H322M lung) of 105%. The growth (HOP-62 NSCLC) was 120%, the growth (HOP-92 NSCLC) was 82.9% and the growth (NCI-H522 lung) was 98.6%. For the same compound, the growth (A549/ATCC NSCLC) was 84.5%, the growth (786-0 renal) was 99.5% and the growth (COLO 205 colon) was 116%.

In the case of CCOC(=O)c1c(Cl)c2c(n1Cc1cccc(OC)c1)-c1oncc1CC2, the growth (NCI-H23 lung) is reported as 50.5%, the growth (NCI-H226 lung) is reported as 56.9% and the growth (NCI-H322M lung) is reported as -7.41% (active). For the same compound, the growth (HOP-62 NSCLC) was 37.5%, the growth (HOP-92 NSCLC) was 31% and the growth (NCI-H522 lung) was 5.7% (active). It also gave a growth (A549/ATCC NSCLC) of 45%, a growth (786-0 renal) of 33.7% and a growth (COLO 205 colon) of 19.9%.

Cc1cc(C)c2c(Nc3ncnc4c3sc3nc(C)cc(C)c34)n[nH]c2n1 showed a growth (NCI-H23 lung) of 98.6%, a growth (NCI-H226 lung) of 93.8% and a growth (NCI-H322M lung) of 111%. It also gave a growth (HOP-62 NSCLC) of 95%, a growth (HOP-92 NSCLC) of 102% and a growth (NCI-H522 lung) of 96.9%. For the same compound, the growth (A549/ATCC NSCLC) was 102%, the growth (786-0 renal) was 106% and the growth (COLO 205 colon) was 109%.

CCc1ccc(Nc2cc(C)nc3nc(C)nn23)cc1 was tested, and the growth (NCI-H23 lung) was 3.75% (active), the growth (NCI-H226 lung) was 62.1% and the growth (NCI-H322M lung) was 61.7%. The growth (HOP-62 NSCLC) was 26.8%, the growth (HOP-92 NSCLC) was -3% (active) and the growth (NCI-H522 lung) was -14.6% (active). For the same compound, the growth (A549/ATCC NSCLC) was -17.6% (active), the growth (786-0 renal) was 34.8% and the growth (COLO 205 colon) was -96.4% (active).

With COc1ccc2c(c1)/C(=C/c1cc(OC)c(OC)c(OC)c1)C(=O)N2C the growth (NCI-H23 lung) was 34.2%, the growth (NCI-H226 lung) was 19.3% and the growth (NCI-H322M lung) was 39.5%. For the same compound, the growth (HOP-62 NSCLC) was 57.5%, the growth (HOP-92 NSCLC) was -7.03% (active) and the growth (NCI-H522 lung) was -15.1% (active). For the same compound, the growth (A549/ATCC NSCLC) was 14.5%, the growth (786-0 renal) was 29.4% and the growth (COLO 205 colon) was -36.8% (active).

With COc1cccc(-c2nnc(COc3ccc(-c4nc5ccc(C)cc5[nH]4)cc3OC)o2)c1 the growth (NCI-H23 lung) was 88%, the growth (NCI-H226 lung) was 84.6% and the growth (NCI-H322M lung) was 98%. The growth (NCI-H460 lung) was 36.7%, the growth (HOP-92 NSCLC) was 74% and the growth (NCI-H522 lung) was 91.2%. For the same compound, the growth (A549/ATCC NSCLC) was 61.8% and the growth (786-0 renal) was 81.5%.

CCOc1nc(-c2ccccc2)cc2c(O)c(C(=O)N/N=C/c3ccc(OC)cc3)[nH]c(=O)c12 gave a growth (NCI-H23 lung) of 97.9%, a growth (NCI-H226 lung) of 109% and a growth (NCI-H322M lung) of 124%. The growth (HOP-62 NSCLC) was 105%, the growth (HOP-92 NSCLC) was 74.6% and the growth (NCI-H522 lung) was 83.1%. It also gave a growth (A549/ATCC NSCLC) of 110%, a growth (786-0 renal) of 116% and a growth (COLO 205 colon) of 87.7%.

Work on CCCCCCCOc1cccc(/C=C2/C(=O)N=C3SCCCN32)c1 yielded a growth (NCI-H23 lung) of 70.7%, a growth (NCI-H226 lung) of 64.5% and a growth (NCI-H322M lung) of 89.1%. For the same compound, the growth (HOP-62 NSCLC) was 85.7%, the growth (HOP-92 NSCLC) was 62.8% and the growth (NCI-H522 lung) was 23.6%. The growth (A549/ATCC NSCLC) was 94.9%, the growth (786-0 renal) was 80.4% and the growth (COLO 205 colon) was 81.2%.

With COc1ccc(C2C=C(c3ccc(Cl)c(Cl)c3)N=C3SC(C)=CN32)cc1 (stereo not given) the growth (NCI-H23 lung) was 92.2%, the growth (NCI-H226 lung) was 86.5% and the growth (NCI-H322M lung) was 98.7%. For the same compound, the growth (HOP-62 NSCLC) was 99.5%, the growth (NCI-H460 lung) was 101% and the growth (HOP-92 NSCLC) was 98.7%. For the same compound, the growth (NCI-H522 lung) was 77.3%, the growth (A549/ATCC NSCLC) was 81.6% and the growth (786-0 renal) was 90.7%. For the same compound, the growth (COLO 205 colon) was 104%.

For Cc1nc2cc(-n3c(-c4ccc(F)cc4)nc4ccccc4c3=O)ccc2n1Cc1ccccc1, the growth (NCI-H23 lung) was 42.1%, the growth (NCI-H226 lung) was 3.55% (active) and the growth (NCI-H322M lung) was 38.2%. The growth (HOP-62 NSCLC) was 45.1%, the growth (HOP-92 NSCLC) was -15.6% (active) and the growth (NCI-H522 lung) was 44.5%. For the same compound, the growth (A549/ATCC NSCLC) was -25.4% (active), the growth (786-0 renal) was 7.98% (active) and the growth (COLO 205 colon) was 4.23% (active).

Compound COC1OC2COC(c3ccccc3)OC2C(=O)C1NC(=O)c1ccccc1 (stereo not given) has a growth (NCI-H23 lung) of 100%, a growth (NCI-H226 lung) of 106% and a growth (NCI-H322M lung) of 106%. For the same compound, the growth (NCI-H460 lung) was 97.2%, the growth (HOP-92 NSCLC) was 79.3% and the growth (NCI-H522 lung) was 95.2%. It also gave a growth (A549/ATCC NSCLC) of 105% and a growth (786-0 renal) of 109%.
